Inconclusive results are not listed. Entries that show only a call come without a potency. Unmarked numbers belong to inactive results. Calls of active or inactive are those of the source. Calls follow the shape of the dose curve; as a rule, active = well fitted activation curve with a large enough effect in the repeat runs; inconclusive = weak or mixed curves; inactive = flat fitted curve, though single readings scatter.
Potency is read from the fitted curve at half-maximal effect.

The nature of this experiment: A CellTox Green Cytotoxicity Assay to monitor cytotoxicity in HepG2 cells - 8 hour (AID 1224890). Also: nearly all actives have a fitted effect of over 45% in size. The following applies: CellTox Green fluorescence; series mostly up to 76.8 µM. From the text: National Center for Advancing Translational Sciences [NCATS]
NIH Chemical Genomics Center [NCGC]
U.S. Environmental Protection Agency [EPA]
National Institutes of Environmental Health Sciences [NIEHS]
National Toxicology Program [NTP]
Cell-based models are critical for drug discovery. Determining the natural cytotoxic effects resulting from test compounds is an essential research activity. A CellTox Green Cytotoxicity Assay to monitor cytotoxicity in real time of continues cell culture during 40 hours of the compound treatment was used to screen Tox21 10K library compounds in HepG2 cells. CellTox Green Cytotoxicity Assay is a nonlytic, homogeneous, biofluorescent method to measure cytotoxicity in cell culture after experimental manipulation. The assay system uses a proprietary asymmetric cyanine dye that is excluded from viable cells but preferentially stains the dead cell's DNA. […] Viable cells produce no appreciable increases in fluorescence. Therefore, the fluorescence signal produced by the binding interaction with dead cell DNA is proportional to cytotoxicity.
The mixture of HepG2 cell suspension and reagents were dispensed at 600cells/6 ul/well in 1536-well tissue culture treated black solid bottom plates using a Multidrop dispenser. After the assay plates were incubated at a 37 C/5% CO2 incubator for 5 hours, 23 nL of compounds dissolved in DMSO, positive and negative controls was transferred to the assay plate by a pintool work station. The plates were incubated at 37 C for 40 hours. The fluorescence intensity were measured at 0h, 8h, 16h, 24h, 32h and 40h time points using ViewLux plate reader during compound treatment.
Turning to `Cc1cccc(C)c1NC(=O)CN1CCN(CCCC(c2ccc(F)cc2)c2ccc(F)cc2)CC1`, the Potency was 16.9 µM (active).

Consider `CCCCCCCCCCc1ccccc1`, for which the Potency entry is “inactive”.

Consider `CCCCCCCCCCCCCCCCCO`, for which the cytotoxicity increase is 1.25% [at 15.8 µM].

As for `C[Si](C)O[Si](C)C`, the Potency result is “inactive”.

Regarding `O=C1c2c(O)ccc([N+](=O)[O-])c2C(=O)c2c([N+](=O)[O-])ccc(O)c21`, the Potency result is “inactive”.

As for `CC(O)C#CC(C)O` (stereo not given), the Potency entry is “inactive”.

On to `COc1ccccc1C=O`, for which the Potency result was “inactive”.

Consider `C/C=C/c1ccc(OC)c(OC)c1`, for which the Potency entry was “inactive”.

In the case of `O=c1cccc[nH]1`, the Potency result was “inactive”.

As for `CCCCN(C)C`, the Potency result is “inactive”.

As to `CCc1cccc(C)c1`, the Potency entry was “inactive”.

Consider `O=C1c2c(O)ccc(O)c2C(=O)c2c(NCCNCCO)ccc(NCCNCCO)c21`, for which the Potency entry is “inactive”.

Turning to `CCCCNc1c(C(=O)OCC)c(C)nc2c1cnn2CC`, the Potency entry was “inactive”.

With `Cc1cccc(Br)c1`, the Potency entry is “inactive”.

With `CC(=O)O[C@@H]1C[C@@H]2CC[C@@]1(C)C2(C)C`, the Potency result was “inactive”.

With `O=C1OC(=O)c2cccc3cccc1c23`, the Potency entry was “inactive”.

Consider `Nc1ncnc2c1ncn2[C@@H]1O[C@H](COP(=O)(O)O)[C@@H](O)[C@H]1O`, for which the Potency result is “inactive”.

Turning to `c1ccc2c(c1)CCC2`, the Potency result is “inactive”.

For the molecule `Cc1oc(-c2ccccc2)nc1CCOc1ccc(C[C@H](Nc2ccccc2C(=O)c2ccccc2)C(=O)O)cc1`, the Potency entry is “inactive”.

Take `CC(CN(C)C)CN1c2ccccc2CCc2ccccc21` (stereo not given): the Potency result was “inactive”.

For `O=C1OC(=O)c2ccc3c4c(ccc1c24)C(=O)OC3=O`, the Potency result was “inactive”.

Regarding `Cc1cccc(N(C)C)c1`, the Potency entry was “inactive”.

For the molecule `S=C(SSSSSSC(=S)N1CCCCC1)N1CCCCC1`, the cytotoxicity increase was -7.66% [at 15.8 µM].

Consider `CCCCC(CC)COC(=O)c1ccc(O)cc1` (stereo not given), for which the Potency is 38.9 µM (active).

As to `Cc1cc(Nc2ccc(O)cc2)ccc1N`, the Potency entry is “inactive”.

For `NC1(c2ccc(-c3nc4ccn5c(=O)[nH]nc5c4cc3-c3ccccc3)cc2)CCC1`, the Potency result is “inactive”.

As for `Cc1cn[nH]c1`, the Potency result is “inactive”.

`O=CC1CC1`: the Potency result was “inactive”.

For `CC1CNCC(C)O1` (stereo not given), the Potency entry is “inactive”.

As for `Oc1c(Br)cc(Br)c2cccnc12`, the Potency result is “inactive”.

Turning to `CCCC(=O)OCC(COC(=O)CCC)OC(=O)CCC`, the Potency result was “inactive”.

For the molecule `CN(C)CCCN1c2ccccc2CCc2ccccc21`, the Potency result is “inactive”.

As to `C=C(C)C(=O)OCCC[Si](Cl)(Cl)Cl`, the Potency entry is “inactive”.

For the molecule `CCc1c(C(=O)O)c(=O)cnn1-c1ccc(Cl)cc1`, the Potency entry is “inactive”.

As for `CCOC(=O)CN`, the Potency entry is “inactive”.

With `Cc1c(C(=O)O)cccc1[N+](=O)[O-]`, the Potency entry was “inactive”.

Regarding `CC1=CCC(=O)O1`, the Potency entry is “inactive”.

With `Cc1ccc(CCn2c3c(c4cc(Cl)ccc42)CN(C)CC3)cn1`, the Potency entry was “inactive”.

Consider `CCCCCCOc1ccc(O)cc1`, for which the Potency was 24.5 µM (active).

For `CC(C(O)c1ccccc1)N(C)CCOC(c1ccccc1)c1ccccc1` (stereo not given), the Potency was 26.8 µM (active).

These data come from PubChem BioAssay (Tox21).
